Data on 15 compounds can be found in the supplement of paper PMC10646978.

Conditions in all cases: modulator concentration 10 µM
The test system of assay [1] is RAW-Dual (murine macrophage reporter line). Description: NF-kB reporter (SEAP) activity fold change vs agonist alone; higher = enhanced NF-kB activity. The gist of the method:
(§1)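 Overnight stimulation with a PRR agonist followed pre-incubation for 1 hour at 37 °C with compound at 10 μM final. This was done in RAW-Dual murine macrophage reporter cells seeded at 50 000 per well in 384-well plates. NF-κB (SEAP, QUANTI-Blue absorbance at 620 nm) and IRF (Lucia luciferase, QUANTI-Luc luminescence) were read from the supernatant. Each reporter's fold change relative to the mean agonist-only control on the same plate was averaged over replicate plates.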

Assay [2] has the same test system. Description: IRF reporter (Lucia luciferase) activity fold change vs agonist alone; higher = enhanced IRF activity. The gist of the method: as §1
The test system is the same in assay [3]. Put plainly: viability score (confluency relative to resting cells, overnight) (fraction); higher = more viable, active = viable (0.7 or more). The gist of the method: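 RAW-Dual macrophages in 384-well plates were treated overnight with compound at 10 μM final. IncuCyte imaging recorded confluency, and IncuCyte software built two confluency masks across every imaged well. The viability score expresses confluency relative to resting cells and was judged against a cutoff, which a compound met only if both masks exceeded 70% of resting cells.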

Where [4] appears, read: agonist: CpG ODN 1826 0.5 ug/mL.

± gives the standard deviation.

Regarding `O=C1CCCN1c1ccc(Cn2cc(-c3nc(-c4ccc(F)cc4)no3)ccc2=O)cc1`, the NF-kB reporter in assay [1] (setting [4]) was determined as 0.981 ± 0.15; in assay [1] (agonist: LPS 0.1 ug/mL), 1.06 ± 0.086; in assay [1] (agonist: MPLA […]) it was 1.01 ± 0.086. For the same compound, the IRF reporter was found to be 1.02 ± 0.053 in assay [2] (agonist: 3'3'-cGAMP 10 ug/mL), 1.04 ± 0.066 in assay [2] (agonist: LPS 0.1 ug/mL) and 1.16 ± 0.15 in assay [2] (agonist: MPLA […]). Further, the viability score in assay [3] was 1.01 (active).

Turning to `Br.O=S(=O)(c1ccc(-c2csc(Nc3cccc4ccccc34)n2)cc1)N1CCOCC1`, the NF-kB reporter in assay [1] (setting [4]) came out at 0.907 ± 0.077; in assay [1] (agonist: LPS 0.1 ug/mL) it was 1.01 ± 0.089; in assay [1] (agonist: MPLA […]), 1 ± 0.061. Moreover, the IRF reporter in assay [2] (agonist: 3'3'-cGAMP 10 ug/mL) is 0.769 ± 0.053; in assay [2] (agonist: LPS 0.1 ug/mL) it was 1.25 ± 0.08; in assay [2] (agonist: MPLA […]), 1.12 ± 0.32. Further, the viability score in assay [3] was 1 (active).

Take `CCOC(=O)C1=C(C)NC(=S)NC1c1ccccc1OCc1ccccc1` (stereo not given): the NF-kB reporter in assay [1] (setting [4]) amounted to 0.862 ± 0.069; in assay [1] (agonist: LPS 0.1 ug/mL), 1.05 ± 0.063; in assay [1] (agonist: MPLA […]), 0.965 ± 0.058. Moreover, the IRF reporter in assay [2] (agonist: 3'3'-cGAMP 10 ug/mL) stood at 0.679 ± 0.09; in assay [2] (agonist: LPS 0.1 ug/mL), 1.25 ± 0.22; in assay [2] (agonist: MPLA […]) it was 1.03 ± 0.087. In addition, the viability score in assay [3] was 1.01 (active).

`CCC(c1ccc(O)cc1)C(CC)c1ccc(O)cc1` (stereo not given) [Prestw-699]: the NF-kB reporter in assay [1] (setting [4]) came out at 0.567 ± 0.043; in assay [1] (agonist: LPS 0.1 ug/mL), 0.883 ± 0.068; in assay [1] (agonist: MPLA […]), 1.02 ± 0.1. Besides, the IRF reporter in assay [2] (agonist: 3'3'-cGAMP 10 ug/mL) is 0.75 ± 0.13; in assay [2] (agonist: LPS 0.1 ug/mL), 0.84 ± 0.11; in assay [2] (agonist: MPLA […]) it was 1.06 ± 0.16. Also, in assay [3], the viability score was 0.181 (inactive).

Turning to `Cc1ccc(-c2cc(-c3ccccc3)nc(NN=Cc3ccc(O)cc3)n2)cc1`, the NF-kB reporter in assay [1] (setting [4]) was determined as 0.952 ± 0.12; in assay [1] (agonist: LPS 0.1 ug/mL), 1.3 ± 0.14; in assay [1] (agonist: MPLA […]) it was 1.7 ± 0.17. Besides, the IRF reporter was 0.228 ± 0.026 in assay [2] (agonist: 3'3'-cGAMP 10 ug/mL), 0.942 ± 0.12 in assay [2] (agonist: LPS 0.1 ug/mL) and 0.949 ± 0.12 in assay [2] (agonist: MPLA […]). For the same compound, the viability score in assay [3] is 0.923 (active).

On to `O=S(=O)(NN=Cc1c[nH]c2ccccc12)c1ccc(Cl)cc1`, for which the NF-kB reporter amounted to 0.627 ± 0.053 in assay [1] (setting [4]), 0.619 ± 0.029 in assay [1] (agonist: LPS 0.1 ug/mL) and 0.844 ± 0.078 in assay [1] (agonist: MPLA […]). Further, the IRF reporter amounted to 0.0905 ± 0.0084 in assay [2] (agonist: 3'3'-cGAMP 10 ug/mL), 1.32 ± 0.11 in assay [2] (agonist: LPS 0.1 ug/mL) and 1.31 ± 0.13 in assay [2] (agonist: MPLA […]). In addition, the viability score in assay [3] was 0.962 (active).

For `COC(=O)/C=C/C(=O)OC`, the NF-kB reporter in assay [1] (setting [4]) came to 1.2 ± 0.17; in assay [1] (agonist: LPS 0.1 ug/mL), 1.06 ± 0.17; in assay [1] (agonist: MPLA […]) it was 1.01 ± 0.064. The IRF reporter in assay [2] (agonist: 3'3'-cGAMP 10 ug/mL) amounted to 0.61 ± 0.019; in assay [2] (agonist: LPS 0.1 ug/mL), 1.19 ± 0.28; in assay [2] (agonist: MPLA […]) it was 1.09 ± 0.12. In addition, the viability score in assay [3] was 1 (active).

For `COc1ccccc1C(=O)Nc1cnc(N2CCN(c3ccccn3)CC2)nc1`, the NF-kB reporter in assay [1] (setting [4]) is 0.887 ± 0.038; in assay [1] (agonist: LPS 0.1 ug/mL), 1.02 ± 0.12; in assay [1] (agonist: MPLA […]), 1.2 ± 0.066. Also, the figures for the IRF reporter in assay [2] (agonist: 3'3'-cGAMP 10 ug/mL), in assay [2] (agonist: LPS 0.1 ug/mL) and in assay [2] (agonist: MPLA […]) were 0.913 ± 0.086, 0.991 ± 0.21 and 1.12 ± 0.43, respectively. Also, in assay [3], the viability score was 0.877 (active).

As to `Cl.Cl.O=C(O)COCCN1CCN([C@H](c2ccccc2)c2ccc(Cl)cc2)CC1`, the NF-kB reporter is 1.07 ± 0.082 in assay [1] (setting [4]), 1.06 ± 0.052 in assay [1] (agonist: LPS 0.1 ug/mL) and 1.01 ± 0.047 in assay [1] (agonist: MPLA […]). Moreover, the figures for the IRF reporter in assay [2] (agonist: 3'3'-cGAMP 10 ug/mL), in assay [2] (agonist: LPS 0.1 ug/mL) and in assay [2] (agonist: MPLA […]) were 0.94 ± 0.057, 0.905 ± 0.035 and 0.97 ± 0.13, respectively. Also, the viability score in assay [3] was 1 (active).

On to `CC(C)c1ccc(OCC(=O)NCc2nnc3n2CCC(C(F)(F)F)C3)cc1` (stereo not given), for which the NF-kB reporter in assay [1] (setting [4]) was determined as 1.24 ± 0.094; in assay [1] (agonist: LPS 0.1 ug/mL) it was 1.05 ± 0.08; in assay [1] (agonist: MPLA […]), 0.988 ± 0.06. The IRF reporter was 0.99 ± 0.074 in assay [2] (agonist: 3'3'-cGAMP 10 ug/mL), 1.1 ± 0.075 in assay [2] (agonist: LPS 0.1 ug/mL) and 1.05 ± 0.13 in assay [2] (agonist: MPLA […]). Moreover, the viability score in assay [3] is 0.996 (active).

As for `CC(C)(O)CNC(=O)c1cccc([N+](=O)[O-])c1`, the NF-kB reporter in assay [1] (setting [4]) was 0.928 ± 0.074; in assay [1] (agonist: LPS 0.1 ug/mL), 0.96 ± 0.11; in assay [1] (agonist: MPLA […]) it was 0.954 ± 0.058. The IRF reporter in assay [2] (agonist: 3'3'-cGAMP 10 ug/mL) was found to be 0.811 ± 0.12; in assay [2] (agonist: LPS 0.1 ug/mL) it was 0.971 ± 0.15; in assay [2] (agonist: MPLA […]), 0.979 ± 0.23. The viability score in assay [3] was 0.995 (active).

For the compound `O=C(Nc1nc2cccc(-c3ccc(CN4CCS(=O)(=O)CC4)cc3)n2n1)C1CC1`, the NF-kB reporter in assay [1] (setting [4]) came to 0.0988 ± 0.0077; in assay [1] (agonist: LPS 0.1 ug/mL), 0.639 ± 0.07; in assay [1] (agonist: MPLA […]) it was 0.873 ± 0.05. For the same compound, the IRF reporter in assay [2] (agonist: 3'3'-cGAMP 10 ug/mL) was found to be 0.79 ± 0.047; in assay [2] (agonist: LPS 0.1 ug/mL), 0.851 ± 0.2; in assay [2] (agonist: MPLA […]), 0.845 ± 0.25. Besides, the viability score in assay [3] is 0.834 (active).

Regarding `O=C1[C@H](CC[C@H](O)c2ccc(F)cc2)[C@@H](c2ccc(O)cc2)N1c1ccc(F)cc1`, the NF-kB reporter was 1.11 ± 0.11 in assay [1] (setting [4]), 1.05 ± 0.051 in assay [1] (agonist: LPS 0.1 ug/mL) and 1.29 ± 0.12 in assay [1] (agonist: MPLA […]). Moreover, the IRF reporter in assay [2] (agonist: 3'3'-cGAMP 10 ug/mL) was 0.927 ± 0.063; in assay [2] (agonist: LPS 0.1 ug/mL), 0.98 ± 0.084; in assay [2] (agonist: MPLA […]) it was 1.21 ± 0.11. Also, in assay [3], the viability score is 0.97 (active).

`COCCNCCOc1cc(C)c(Cl)c(C)c1`: the NF-kB reporter is 0.908 ± 0.078 in assay [1] (setting [4]), 0.952 ± 0.045 in assay [1] (agonist: LPS 0.1 ug/mL) and 0.932 ± 0.085 in assay [1] (agonist: MPLA […]). The IRF reporter came out at 0.947 ± 0.049 in assay [2] (agonist: 3'3'-cGAMP 10 ug/mL), 1.52 ± 0.098 in assay [2] (agonist: LPS 0.1 ug/mL) and 1.67 ± 0.17 in assay [2] (agonist: MPLA […]). In assay [3], the viability score is 0.974 (active).

Regarding `CCN(CC)CCNC(=O)c1ccc(N)cc1.Cl`, the results for the NF-kB reporter in assay [1] (setting [4]), in assay [1] (agonist: LPS 0.1 ug/mL) and in assay [1] (agonist: MPLA […]) were 0.962 ± 0.14, 0.935 ± 0.4 and 0.887 ± 0.052, respectively. Also, the IRF reporter in assay [2] (agonist: 3'3'-cGAMP 10 ug/mL) stood at 0.952 ± 0.029; in assay [2] (agonist: LPS 0.1 ug/mL), 1.29 ± 0.3; in assay [2] (agonist: MPLA […]) it was 1.29 ± 0.097. Besides, the viability score in assay [3] was 0.993 (active).
